Bioassay records from PubChem.
PrP 5UTR inh: inhibition of PrP 5' UTR reporter expression | cell-based PrP 5' UTR mRNA reporter, plate reader | inhibition, % (no concentration beside the values) | AID 488862, 2010 | 340,000 tested, 0.35% active; in the data active = inhibition above about 52%; note: 0 = median of the neutral control wells
BJeLR lethal: MLPCN primary cell-based screen for lethality selective to Ras in HRASV12 cells; BJeLR (HRASV12) viability, CellTiter-Glo ATP luminescence, 48 h; inhibition, % (test concentration not listed); 300,000 tested, 0.17% active; AID 1554, 2009; in the data active = inhibition above about 50%
PrPC TRFRET: inhibitors of human cell surface prion protein PrPC, primary screen, cell-based, TR-FRET; Major prion protein (Homo sapiens), P04156; TR-FRET read-out; inhibition, % at 13.8 µM; 370,000 tested, 0.43% active; in the data active = inhibition above about 24%; note: 0% = median of the test wells and 100% = reference compound wells
MazF activator: activators of E. coli MazEF toxin-antitoxin RNase, primary screen, biochemical, fluorescence, uHTS; Endoribonuclease toxin MazF (Escherichia coli (strain K12)), P0AE70; FAM/BHQ RNA-DNA oligo cleavage fluorescence, 5 h; activation, % at 20 µM; 350,000 tested, 0.32% active; in the data active = activation above about 50%
PrPC confirm: confirmation of inhibitors of cell surface human prion protein, confirmation, cell-based, TR-FRET; 1,500 tested, 65% active; shares compounds with PrPC TRFRET; inhibition, % at 13.8 µM; cell surface PrPC level; in the data active = inhibition above about 25%
LD9 tox: cytotoxicity in LD9 cells, cytotoxicity control for cell surface PrPc inhibitor project, cell-based, luminescence, high throughput; shares compounds with PrPC TRFRET; luminescence viability; inhibition, % at 13.8 µM; 1,500 tested, 29% active; AID 743201, 2013; in the data active = inhibition above about 9.5%
* marks the source's active call; other numbers are inactive results. This is a sample that favours compounds with a hit; in the whole collection about 1.1% have one here.

O=C1/C(=C/c2ccccc2)CCCc2ccccc21 was read as PrP 5UTR inh -39.1, BJeLR lethal -4.7, PrPC TRFRET 2.2 and MazF activator -17.1.
For CC(=O)NC(c1ccc(C(C)C)cc1)c1ccc2cccnc2c1O (stereo not drawn) the results were PrP 5UTR inh 32.6, BJeLR lethal 34.5, PrPC TRFRET 25.8*, MazF activator -2.9, PrPC confirm 27.5* and LD9 tox 21.6*.
Screening COC(=O)C1CN(Cc2ccccc2)CCS(=O)(=O)N1Cc1ccccc1F (stereo not drawn) returned PrPC TRFRET 1.3.
Screening O=C(Nc1cc(S(=O)(=O)N2CCCCC2)ccc1Cl)c1ccccc1NS(=O)(=O)c1ccc(F)cc1 returned PrP 5UTR inh -1.1, BJeLR lethal 50.7*, PrPC TRFRET 25.2*, MazF activator 5.2, PrPC confirm 33.0* and LD9 tox 24.7*.
Screening COC(=O)[C@]12C[C@H](CC(=O)N3CCCCC3)C(=O)N(CCc3ccc(OC)c(OC)c3)C1=C[C@H](C(C)(C)C)O[C@@H]2C returned PrPC TRFRET -1.7.
`NC(=O)c1nnn(Cc2cc(Cl)c(C(=O)c3ccc(Cl)cc3)c(Cl)c2)c1N` gave PrPC TRFRET 34.6*, PrPC confirm 27.7* and LD9 tox 7.3.
CCOC(=O)CSc1nc(CC)nc2ccccc12 was read as PrP 5UTR inh -53.9, BJeLR lethal -1.4, PrPC TRFRET 106.5*, MazF activator -6.2, PrPC confirm 120.5* and LD9 tox -7.6.
For CCOc1ccc(-n2c(-c3ccccc3)c[n+]3c2CCCCC3)cc1 the results were PrP 5UTR inh -9.2, BJeLR lethal 12.3, PrPC TRFRET 21.7 and MazF activator 5.1.
For N#CC(C(=O)C12CC3CC(CC(C3)C1)C2)c1nc2ccccc2[nH]1 (stereo not drawn) the results were PrP 5UTR inh -26.6, BJeLR lethal 7.4, PrPC TRFRET 34.6*, MazF activator 5.4, PrPC confirm 23.9 and LD9 tox 0.4.
Screening CCS(=O)(=O)c1ncc(Cl)c(C(=O)Nc2ccc(C)cc2)n1 returned PrP 5UTR inh -6.7, BJeLR lethal 23.1, PrPC TRFRET 41.9*, MazF activator 2.4, PrPC confirm 44.3* and LD9 tox 84.8*.
For CCn1cc(Cl)c(C(=O)Nc2ccccc2C(N)=O)n1 the results were PrP 5UTR inh -18.6, BJeLR lethal -18.9, PrPC TRFRET 54.2*, MazF activator 2.7, PrPC confirm 11.0 and LD9 tox -4.9.
`CCCN(CCC)S(=O)(=O)c1ccc(C(=O)O)cc1` gave PrP 5UTR inh -16.1, BJeLR lethal 1.2, PrPC TRFRET 2.2 and MazF activator 7.4.
CCc1ccc(-c2nc3ccc(Br)cc3c(C(=O)O)c2C)s1 was read as PrP 5UTR inh -25.7, BJeLR lethal 1.5, PrPC TRFRET 47.8*, MazF activator 1.0, PrPC confirm 83.7* and LD9 tox -3.2.
For C=C1C(=O)OC2CC3(C)OC3CCC(C)=CC(OC(C)=O)C12 (stereo not drawn) the results were PrP 5UTR inh -18.0, PrPC TRFRET 5.4 and MazF activator 5.0.
For Cc1nc(Cl)c(C(=O)NCc2ccccc2)c(C)c1Cl the results were PrP 5UTR inh -16.3, BJeLR lethal -5.8, PrPC TRFRET 18.8 and MazF activator 5.2.
CCOc1ccc(NC(=O)CCSc2ccc3ccccc3n2)cc1 was read as PrP 5UTR inh -24.9, BJeLR lethal -10.4, PrPC TRFRET 61.9*, MazF activator -4.5, PrPC confirm 60.2* and LD9 tox 2.8.
`CCOc1ccccc1NC(=O)Nc1ccc(Cl)cc1` gave PrP 5UTR inh -1.2, BJeLR lethal 1.3, PrPC TRFRET 25.9*, MazF activator 15.2, PrPC confirm 12.7 and LD9 tox -0.1.
Screening C(=N\Nc1nc2ccccc2[nH]1)/c1c[nH]c2ccccc12 returned PrP 5UTR inh -66.8, BJeLR lethal -3.0, PrPC TRFRET 33.2*, MazF activator 10.1, PrPC confirm 5.3 and LD9 tox 3.9.
CNC(=O)[C@@H](NC(=O)[C@H](CC(C)C)[C@H](O)C(=O)NO)C(C)(C)C was read as PrPC TRFRET 60.6*, PrPC confirm 65.4* and LD9 tox -2.9.
Screening O=[N+]([O-])c1ccc2c(c1)CO[C@]21O[C@H](CCO)C[C@H](O)[C@H]1O returned PrPC TRFRET -7.4.
Screening COc1ccc(OC)c(C2NC(=O)N(C)C(C)=C2C(=O)OCc2ccccc2)c1 (stereo not drawn) returned PrP 5UTR inh 13.2, BJeLR lethal -5.7, PrPC TRFRET 68.4*, MazF activator -1.7, PrPC confirm 79.2* and LD9 tox -4.4.
For CS(=O)(=O)c1ncc(Cl)c(C(=O)Nc2ccc3ccccc3c2)n1 the results were PrP 5UTR inh -24.9, BJeLR lethal 17.2, PrPC TRFRET 84.0*, MazF activator -13.7, PrPC confirm 77.4* and LD9 tox 87.1*.
For CCCCCCCCN1C(=O)[C@@H](CC(=O)NCCCCc2ccccc2)C[C@@]2(C(=O)OC)C1=C[C@H](C1CCCC1)O[C@@H]2C the results were PrPC TRFRET -2.3.
`O=C(CSC1=NCCS1)Nc1ccnc2ccccc12` gave PrP 5UTR inh 2.9, BJeLR lethal -2.1, PrPC TRFRET 56.4*, MazF activator -3.4, PrPC confirm 51.4* and LD9 tox 7.3.
For COc1cc(/C=N/NC(=O)c2cccnc2)ccc1OC(=O)c1cc(OC)c(OC)c(OC)c1 the results were PrP 5UTR inh -7.4, BJeLR lethal -5.3, PrPC TRFRET -8.0 and MazF activator 4.4.
CCCCn1c(C)nc2c(=O)n(C)c(=O)[nH]c21 was read as PrP 5UTR inh -26.8, BJeLR lethal 1.1, PrPC TRFRET 2.1 and MazF activator 9.1.
Screening COc1ccc(C(=O)Nc2ncccc2C)cc1S(=O)(=O)N1CCCc2ccccc21 returned PrP 5UTR inh -11.7, BJeLR lethal -2.6, PrPC TRFRET -4.4 and MazF activator -8.5.
`CC(=O)NC(c1cccc([N+](=O)[O-])c1)c1ccc2cccnc2c1O` (stereo not drawn) gave PrP 5UTR inh 31.0, BJeLR lethal 35.1, PrPC TRFRET 39.6*, MazF activator 4.5, PrPC confirm 36.8* and LD9 tox 38.0*.
COC(=O)CSc1nc(Cc2ccccc2)nc2ccccc12 was read as PrP 5UTR inh -17.8, BJeLR lethal 7.5, PrPC TRFRET 67.7*, MazF activator 1.0, PrPC confirm 91.1* and LD9 tox -7.2.
Screening CCOC(=O)[C@]12Cc3cc(OC)ccc3[C@H]1N(C1CCCCC1)C(=O)c1ccccc12 returned PrPC TRFRET 26.4*, PrPC confirm 41.6* and LD9 tox 95.1*.
